Compound activity as filed in PubChem.
Shown are actives, neighbours in structure and some others; about 2.5% of the full set was active somewhere.
ATG4B inhibitor: ATG4B (human) cysteine protease inhibition; Q9Y4P1; ATG4B cleavage of LC3-PLA2, NBD-HPC fluorescence, 1 h; inhibition, % at 8.33 µM; 0.51% of 340,000 active; AID 504462; in the data active = inhibition above about 40%
Target sequence (Q9Y4P1 whole entry, looked up): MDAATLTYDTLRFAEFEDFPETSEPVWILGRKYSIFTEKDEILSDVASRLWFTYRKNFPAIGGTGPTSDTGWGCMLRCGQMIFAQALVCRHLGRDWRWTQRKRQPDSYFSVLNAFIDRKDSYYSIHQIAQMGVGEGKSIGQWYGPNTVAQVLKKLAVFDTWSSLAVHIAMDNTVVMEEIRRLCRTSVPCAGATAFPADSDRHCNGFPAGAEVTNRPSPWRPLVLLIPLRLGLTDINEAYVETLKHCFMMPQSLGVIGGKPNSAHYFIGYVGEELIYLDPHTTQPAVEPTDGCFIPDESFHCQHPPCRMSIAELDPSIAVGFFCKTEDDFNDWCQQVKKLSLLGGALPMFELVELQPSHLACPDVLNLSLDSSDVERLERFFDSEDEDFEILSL
V-ATPase pHluor: regulators of yeast V-ATPase proton transport | S. cerevisiae, pHLuorin cytosolic pH fluorescence | response, % at 10 µM | 0.37% of 350,000 active | AID 504577; in the data active = response mostly above about 7.3%, no sharp cut-off; inactive = mostly below about 5.4%; also: actives read high
Mot1-301 SUMO: inhibitors of SUMOylation pathway: yeast Mot1-301 growth rescue; S. cerevisiae Mot1-301 growth rescue, ATP luminescence, 38.5C; percent above DMSO median, 100 means doubled; growth rescue, % at 18.8 µM; 1% of 320,000 active; AID 2716;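 active = every valid replicate shows activation above 250% relative to neutral control wells; inactive = the rest, any valid replicate at or below 250%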;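 also: OY570 slx delta 5 strain wells were the positive control but not used for scaling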
Efflux pump mplx: antifungal efflux pump inhibition, Nile Red retention | S. cerevisiae Candida pump triplex | inhibition, % at 10 µM | 0.44% of 330,000 active;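 active = plate passing quality check with inhibition over a set limit, or well fluorescence over plate mean plus 4 SD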;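 also: Nile Red retained in pooled yeast measured as flow cytometry median fluorescence; 0% = buffer negative control and 100% = Enniatin B positive control; higher means more Nile Red kept so more efflux inhibition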
AI-2 QS mod: Vibrio harveyi AI-2 quorum sensing modulation; Vibrio harveyi JMH597 AI-2 luminescence/OD600 ratio, 9 h; hits give low values; strain lacks LuxN and CqsS sensors; 0 = neutral-control median; activity change, % at 7.5 µM; 0.4% of 300,000 active; AID 2094; in the data active = activity change below about -75%, passing the limit was not always enough;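 also: luminescence divided by OD600 gain over 9 h not by final OD600 alone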
Mot1 SUMO dose: inhibits SUMO pathway, affecting Mot1-301 yeast growth; shares compounds with Mot1-301 SUMO; S. cerevisiae Mot1-301 galactose growth, ATP luminescence, 24 h; -100 = growth of slx-deleted rescue strain; growth activity, percent, % at 42 µM; 2,300 tested, under 10 active;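 active = Signal drops as the depositor expects, and the fitted half-maximal dose is no more than ten times the top valid tested dose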;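 also: more negative values mean stronger growth rescue toward the control strain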
* hit, by the source's call; ? = inconclusive; . = not tested or not shown; + = active, no number.

SMILES | ATG4B inhibitor | V-ATPase pHluor | Mot1-301 SUMO | Efflux pump mplx | AI-2 QS mod | Mot1 SUMO dose
CCN(C(=O)COC(=O)C(c1ccccc1)c1ccccc1)c1c(N)n(Cc2ccccc2)c(=O)[nH]c1=O | -11.4 | 0.5 | . | . | . | .
CCN(Cc1ccncc1)Cc1nc(CC2CC2)no1 | -4.2 | 1.4 | -14.5 | -0.1 | 18.9 | .
COc1cc(OC)c(OC)cc1CNC(=O)c1ccc(COc2ccccc2)cc1 | -12.2 | 0.0 | 27.3 | 0.1 | 20.2 | .
CCOC(=O)CNC(=O)c1c(C)nn(C)c1Cl | -11.2 | 7.1 | 668.8* | 0.2 | 27.2 | 1.2
COc1cc(SC)ccc1C(=O)NCCc1c[nH]c2ccccc12 | -8.4 | 11.1 | 98.1 | 0.1 | 5.9 | .
CSc1ccc(CN2CCN(S(=O)(=O)Cc3ccccc3)CC2)cc1 | 6.1 | -0.4 | 379.4* | 0.8 | 6.6 | -0.8
CC1CN(C(=O)CCC(=O)NCc2ccc(Cl)cc2)c2ccccc2S1 (stereo not given) | 11.1 | 2.6 | 5.5 | -0.1 | -8.9 | .
CCOc1ccc(CCNC(=O)COC(=O)c2ccc(OC)c(OC)c2OC)cc1OCC | -4.2 | 1.2 | 5.6 | 0.4 | 34.0 | .
NC(=S)Nc1cccc(Cl)c1 | -0.3 | 1.7 | 13.4 | -0.1 | 1.6 | .
C/C(CC(=O)Nc1cccnc1)=N\NC(=O)C(C)Oc1ccc(Cl)cc1Cl (stereo not given) | -5.6 | -4.7 | 671.3* | 0.1 | 8.7 | -0.2
CN(CC(=O)NCc1cccs1)S(=O)(=O)c1cccc2nsnc12 | -5.9 | 3.2 | 435.9* | -0.1 | 5.6 | 0.0
Cc1ccc(NC(=S)c2ccncc2)cc1 | 0.9 | 1.4 | 19.6 | 0.0 | 1.6 | .
COC(=O)N/N=C/c1cn(Cc2ccccc2Cl)c2ccccc12 | 34.9 | 8.9 | 9.8 | 0.1 | 16.2 | .
CC(C)C(NC(=O)c1ccccc1)C(=O)NCC(c1ccccc1)N(C)C (stereo not given) | 1.2 | -1.6 | + | 0.0 | 12.1 | -0.1
O=C(CCN1CCc2ccccc2C1)Nc1ccc2c(c1)OCO2 | -11.3 | 0.6 | 836.4* | 0.3 | 27.4 | -0.5
CSc1ncc2ncn(C3OC(CO)C(O)C3O)c2n1 (stereo not given) | 2.7 | -1.0 | + | 0.4 | 32.8 | 0.5
COC(=O)c1ccc(NC(=O)Nc2ccc(OC)cc2)cc1 | -7.4 | 3.6 | 9.2 | 0.0 | 16.3 | .
CN(c1ccccc1C(=O)N1CCN(Cc2ccc3c(c2)OCO3)CC1)S(C)(=O)=O | 0.0 | 0.1 | + | -0.1 | 33.7 | -0.4
CCOC(=O)c1cnc2c(C)c(Cl)ccc2c1Nc1ccc(S(=O)(=O)Nc2ncccn2)cc1 | . | . | 19.3 | 0.5 | 17.0 | .
O=c1cc(COc2ncnc3ccccc23)nc2sccn12 | -6.0 | 0.5 | 542.6* | 0.5 | 20.2 | 0.2
COc1ccc(S(=O)(=O)NCc2cccs2)cc1 | -5.6 | -2.6 | 14.3 | 0.1 | 18.5 | .
Nc1nc(CSc2nnnn2-c2ccc(Cl)cc2)nc(N2CCOCC2)n1 | 3.5 | 0.6 | 376.0* | -0.1 | 10.2 | -0.3
CC(=O)NNC(=O)CCn1c2c(c3ccccc31)CCCC2 | -13.5 | 1.4 | 2.9 | -0.2 | 15.4 | .
COc1ccccc1C1(CC(=O)Nc2nccs2)CCOC(C(C)C)C1 (stereo not given) | -9.8 | -2.4 | 18.8 | 0.4 | 33.2 | .
COc1ccc(-c2csc(NC(=O)CCS(=O)(=O)c3ccccc3)n2)c(OC)c1 | -2.8 | -1.1 | 454.1* | 0.0 | 9.0 | -0.1
SMILES | ATG4B inhibitor | V-ATPase pHluor | Mot1-301 SUMO | Efflux pump mplx | AI-2 QS mod | Mot1 SUMO dose
Cc1ccc(OCc2nc(-c3ccccn3)no2)cc1 | -0.1 | 6.6 | -1.3 | 0.1 | ? | .
Cc1cc(C(=O)OCC(=O)Nc2cccc(S(N)(=O)=O)c2)c2ccccc2n1 | -12.0 | -0.4 | 646.7* | 0.0 | 34.4 | 0.0
CC(C)Cn1c(N)c(C(=O)COC(=O)[C@H](C)NC(=O)c2ccccc2Cl)c(=O)n(C)c1=O | 3.0 | -1.2 | 2.9 | 0.0 | 2.8 | .
O=C(COC(=O)C1CC2CCCC(C1)C2=O)Nc1ccccc1 (stereo not given) | -4.5 | -2.4 | . | 0.2 | . | .
O=C(CCC(=O)N1CCCC(Nc2ccccc2)C1)c1ccc(F)cc1 (stereo not given) | 22.4 | -1.9 | -3.4 | 0.0 | 14.5 | .
Cc1ccc2c(c1)N(CC(=O)NCCCN1CCOCC1)C(=O)C(C(C)C)O2 (stereo not given) | -2.6 | 3.0 | 6.1 | -0.1 | 27.6 | .
COC(=O)c1ccc(CSc2nnc(-c3ccccc3)n2C)o1 | 2.9 | -2.7 | -1.2 | 0.1 | 17.8 | .
O=C(CSc1n[nH]c(Cc2ccccc2)n1)Nc1ccccc1Br | 11.2 | 2.3 | 1.7 | -0.1 | 1.8 | .
Cc1nc(NCCN2CCOCC2)c2nnn(Cc3c(F)cccc3Cl)c2n1 | 5.6 | 0.9 | 629.0* | 0.1 | 0.9 | -0.3
CCOc1ccc(OCC)c(NC(=O)C2COc3ccccc3O2)c1 (stereo not given) | -1.6 | -0.7 | 824.4* | -0.1 | 31.6 | 0.0
COc1cccc(NC(=O)CNC(=O)c2ccc(C)cc2)c1 | 3.8 | 27.7 | 499.1* | 0.1 | 41.3 | -0.4
CC(=O)c1cccc(NC(=O)c2ccc3c(c2)CCCC3)c1 | -4.0 | 1.9 | -21.6 | 0.3 | -0.7 | .
O=C(CN1CCN(Cc2ccc(F)cc2)CC1)NCc1ccccc1 | 3.3 | -1.7 | 650.8* | 0.0 | 18.7 | 0.4
COc1ccc(CNC(=O)CCCn2c(=S)[nH]c3cc4c(cc3c2=O)OCO4)cc1 | -0.6 | -0.6 | 15.1 | -0.1 | 20.0 | .
Cc1ccc(S(=O)(=O)N2CCCCC2C(=O)Nc2ccc(N(C)C)cc2)cc1 (stereo not given) | -5.5 | 4.1 | -4.0 | 0.1 | . | .
O=C1NC(c2ccccc2)C(C(=O)c2cccs2)C(O)(C(F)(F)F)N1 (stereo not given) | -4.0 | -1.8 | 374.4* | -0.1 | -0.5 | -0.4
COc1ccc(C(CC(=O)Nc2ccccn2)N2Cc3ccccc3C2=O)cc1OC (stereo not given) | -7.1 | 2.6 | -18.0 | -0.1 | 16.0 | .
Cc1ccc(NC(=O)COc2ccccc2C(=O)NCCN(C)C)cc1 | . | . | 800.1* | 0.2 | -5.0 | 0.9
CC1CCCCC12NC(=O)N(CC(=O)Nc1ccc(N3CCCCC3)cc1)C2=O (stereo not given) | -6.4 | 4.5 | . | . | . | .
C/C(=N\NC(=O)c1ccc(Cl)cc1)c1ccc(Br)s1 | -9.8 | -3.8 | . | -0.1 | 19.3 | .
COc1ccc(/C=C2/SC(=S)N(CCCC(=O)Nc3ccccc3C(=O)O)C2=O)cc1 | 7.0 | -1.6 | -5.6 | -0.1 | 19.9 | .
